TRb-SRC2 inh = qHTS for Inhibitors of the Interaction of Thyroid Hormone Receptor and Steroid Receptor Coregulator 2 | Potency, µM (highest dose often 106 µM), for inactives: at the top dose activity change, negative = inhibition, usual class: inhibitors | AID 1469, 2008 | Thyroid hormone receptor beta (Homo sapiens), P10828 | actives 0.065% (n = 280,000) | TRbeta-SRC2 peptide binding, fluorescence polarization; receptor liganded with 1 µM T3;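 further: plate controls were bound peptide for no effect and peptide without receptor for full effect; nearly all actives have a fitted effect of over 50% in size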
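Compounds were added to 0.6 uM TRb ligand-binding domain and 20 nM Texas Red-labeled SRC2 peptide in Tris buffer containing 1 uM T3, incubated 5 hr at ambient temperature, then read by fluorescence polarization.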
TR SRC2 fluor cs = Total Fluorescence Counterscreen for Inhibitors of the Interaction of Thyroid Hormone Receptor and Steroid Receptor Coregulator 2. TRb/SRC2 Texas Red total fluorescence interference. Potency, µM (top dose mostly 106 µM), for the others: top-dose fluorescence change, negative = quenching. actives 0.29% (n = 280,000); active means well fitted curve in either direction with a large enough effect; inconclusive means small, poorly fitted or top-dose-only effect
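Human TRb ligand-binding domain at 0.6 uM with 20 nM Texas Red SRC2 peptide in Tris buffer containing 1 uM T3 and 5% DMSO, incubated with compound 5 h at ambient temperature. Total fluorescence (555/632 nm) calculated as parallel + 2 × perpendicular.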
APE1 inh-1 = qHTS Assay for Inhibitors of the Human Apurinic/apyrimidinic Endonuclease 1 (APE1); DNA repair nuclease/redox regulator APEX1 (Homo sapiens), P27695; recombinant APE1, TAMRA/BHQ-2 abasic DNA cleavage fluorescence; Potency, µM (highest dose often 65.8 µM), inactives show at the top dose activity change, negative = inhibition, usual class: inhibitors; actives 0.35% (n = 350,000); AID 2517, 2012;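 further: plate controls were vehicle for no effect and reference inhibitor for full effect; nearly all actives have a fitted effect of over 55% in size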
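Enzyme (0.75 nM final) and test compound are incubated 15 min at room temperature before adding 50 nM quenched THF abasic-site duplex. Cleavage dequenches TAMRA, followed at 525/598 nm over three reads one minute apart.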
BLM helicase inh = qHTS Assay for Inhibitors of Bloom's syndrome helicase (BLM); Potency, µM (doses to about 56.1 µM), for inactives: at the top dose activity change, negative = inhibition, most hits filed as inhibitors; recombinant BLM DNA unwinding, fluorescence dequenching; RecQ-like DNA helicase BLM (Homo sapiens), P54132; actives 0.2% (n = 350,000);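 further: plate controls were vehicle for no effect and no enzyme for full effect; nearly all actives have a fitted effect of over 35% in size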
RECQ1 inh = qHTS Assay for Inhibitors of RecQ-Like Dna Helicase 1 (RECQ1). actives 0.54% (n = 240,000). Potency, µM (top dose mostly 57.3 µM), without a hit: at the highest dose activity, negative = inhibition, actives largely listed as inhibitors. RECQ1 DNA unwinding, red fluorescence kinetic read. ATP-dependent DNA helicase Q1 (Homo sapiens), P46063;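 further: plate controls were vehicle for no effect and no enzyme for full effect; nearly all actives have a fitted effect of over 30% in size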
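RECQ1T1 50 nM; forked duplex (20 bp + 30-nt ss tails) 200 nM, ATP 2 mM final; pH 8.0, 2 mM MgCl2, 2.5 ug/ml poly(dI-dC); 15 min compound preincubation; discontinuous kinetic read over 2 h at RT.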
RGS12 GoLoco inh = qHTS Assay for Inhibitors of RGS12 GoLoco Motif Activity (Red Fluorophore); Gai1:RGS12 GoLoco peptide FP, rhodamine, 10 min; Guanine nucleotide-binding protein G(i) subunit alpha-1 (Homo sapiens), P63096; AID 880, 2007; Potency, µM (top dose mostly 61.6 µM), for the others: at the top dose activity, negative = inhibition, actives largely listed as inhibitors; actives 0.44% (n = 230,000); active means well fitted inhibition curve with a large enough effect, not every such curve was filed as active; inactive means no such curve, though single readings can be large or run the other way; further: nearly all actives have a fitted effect of over 30% in size
Target sequence (P63096 whole entry, looked up): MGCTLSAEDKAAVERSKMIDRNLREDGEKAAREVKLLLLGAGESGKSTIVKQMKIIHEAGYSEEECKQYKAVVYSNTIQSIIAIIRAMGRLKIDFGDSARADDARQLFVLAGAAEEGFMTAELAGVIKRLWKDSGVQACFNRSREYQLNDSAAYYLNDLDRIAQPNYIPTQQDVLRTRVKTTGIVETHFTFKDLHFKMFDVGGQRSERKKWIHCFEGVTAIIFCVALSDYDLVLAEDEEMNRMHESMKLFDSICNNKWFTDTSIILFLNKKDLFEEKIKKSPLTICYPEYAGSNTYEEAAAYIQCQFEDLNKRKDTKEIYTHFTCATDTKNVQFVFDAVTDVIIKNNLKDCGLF
DNA dye displace = Counterscreen for APE1 Inhibitors: Fluorescent Dye Displacement Assay; actives 7% (n = 480); shares compounds with APE1 inh-1; DNA fluorescent dye displacement counterscreen, fluorescence; Potency, µM (doses to about 28.5 µM), without a hit: at the top dose activity change, negative = inhibition, most hits filed as inhibitors;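 further: loss of thiazole orange fluorescence as the dye is displaced from duplex DNA; 0% = ThO with dsDNA and no compound and -100% = ThO without dsDNA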
EndoIV counter = Counterscreen for APE1 Inhibitors: qHTS Assay for Inhibitors of Endonuclease IV | shares compounds with APE1 inh-1 | AID 2565, 2010 | actives 4% (n = 560) | Potency, µM (doses to about 27.1 µM), for inactives: top-dose activity change, negative = inhibition, usual class: inhibitors | E. coli Endo IV, fluorogenic AP-site DNA cleavage;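 further: plate controls were uninhibited enzyme wells for no effect and no enzyme buffer wells for full effect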
APE1 inh-2 = Confirmation qHTS Assay for Inhibitors of the Human Apurinic/apyrimidinic Endonuclease 1 (APE1) | AID 2572, 2010 | shares compounds with APE1 inh-1 | purified APE1, fluorogenic abasic-site DNA cleavage | actives 44% (n = 750) | Potency, µM (highest dose often 57.1 µM), inactives show top-dose activity change, negative = inhibition, most hits filed as inhibitors; further: nearly all actives have a fitted effect of over 30% in size
APE1 FP = qHTS FP-Based Assay for Inhibitors of the Human Apurinic/apyrimidinic Endonuclease 1 (APE1); AID 2573, 2010; Potency, µM (titrated, usually from 28.5 µM), without a hit: top-dose activity, negative = inhibition, hits mostly inhibitors; shares compounds with APE1 inh-1; actives 7% (n = 480); APE1 binding to TAMRA-labelled double-stranded DNA, fluorescence polarization displacement
* = called active by the depositor; i = inactive; u = inconclusive; x = no result given; [ ] = remark or other dose. Hits are enriched below; roughly 0.9% of the tested compounds scored in any of these assays. Unless noted, the call rests on the fitted dose curve; in most records, active means well fitted curve in the direction sought with a large enough effect; inconclusive means small, poorly fitted or top-dose-only effect, or another doubt; inactive means no such curve, though single readings can be large; an effect the other way counts as inactive or inconclusive. Unless noted, on the % scale 0 is the no-effect control and ±100 the full control effect; potency means the concentration at half of the fitted maximal effect.

SMILES	TRb-SRC2 inh	TR SRC2 fluor cs	APE1 inh-1	BLM helicase inh	RECQ1 inh	RGS12 GoLoco inh	EndoIV counter	APE1 inh-2	others
CCCCC1CCC(C(=O)N2CC(=O)Nc3ccc(F)cc3C2c2ccc(F)cc2)CC1 (stereo unspecified)	-1%	-1%	x	-13%	x	x	x	x
CCCN(CCO)CCCc1ccccc1	1%	0%	16%	2%	i	4%	x	x
CC1=CCC(C(=O)O)C(C(=O)Nc2ccc(-c3nc4ccc(C)cc4s3)cc2)C1 (stereo unspecified)	2%	-4%	u	-7%	-26%	19%	x	-28%
Cc1cc(C)c2oc(C(=O)NCc3ccccc3)cc(=O)c2c1	x	x	16%	-11%	x	x	x	x
O=C(O)CN1C(=O)/C(=C\c2ccc(OC(=O)c3ccco3)cc2)SC1=S	x	x	6%[12.4 µM]	1%	x	x	x	x
Oc1cc2c(cc1O)C(c1ccccc1)CNCC2 (stereo unspecified)	2%	-4%	1%	-16%	-7%	-21%	x	x
COc1ccc(NC(=O)CSc2nnc(-c3cccc(S(=O)(=O)N4CCCC4)c3)n2-c2ccccc2)cc1	x	x	35%	x	x	x	x	x
O=C(O)c1cccc(-n2cccc2/C=C/[N+](=O)[O-])c1	1%	-1%	4µM*	60%	u	-17%	17%	4.5µM*	DNA dye displace=-4%;APE1 FP=u
O=[N+]([O-])c1cccc2c[nH]nc12	-18%	u	6.3µM*	-27%	28µM*	-15%	-47%[57.1 µM]	13µM*
COc1cccc(NC(=O)/C(C#N)=C/c2c(C)n(Cc3ccccc3)c3ccccc23)c1	3%	7%	x	-9%	x	x	x	x
COc1ccc(C(=O)NNC(=O)c2ccc(S(=O)(=O)N3CC(C)OC(C)C3)cc2)cc1 (stereo unspecified)	3%	-1%	18%	-5%	9%	-4%	x	x
CC[n+]1ccccc1/C=C/c1ccc(N(C)C)cc1	6%	4%	22%	3%	79%	153%	x	x
